The source of these data is the supplement of paper PMC11624193, “Coupling cellular drug-target engagement to downstream pharmacology with CeTEAM” (Nature Communications, 2024).

Structures can show the parent of a compound that is named as a salt.

For the experiment, the target named is PARP1 L713F-nLuc biosensor (HCT116) (UniProt P09874). The experiment in a line: PARP1 L713F-nLuc/akaLuc ratio relative to DMSO control (biosensor stabilization) (fold change); higher = more PARP1 biosensor stabilization (target engagement / stabilizer), active = hit call of the paper. Particulars: stock concentration (mM; final µM = stock mM x 1): 10; 24 h;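 active = log2 fold change beyond 2 SD from the library mean after excluding viability outliers; inactive = within 2 SD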.
Chain of PARP1 L713F-nLuc biosensor (HCT116) (P09874 whole entry L713F, looked up): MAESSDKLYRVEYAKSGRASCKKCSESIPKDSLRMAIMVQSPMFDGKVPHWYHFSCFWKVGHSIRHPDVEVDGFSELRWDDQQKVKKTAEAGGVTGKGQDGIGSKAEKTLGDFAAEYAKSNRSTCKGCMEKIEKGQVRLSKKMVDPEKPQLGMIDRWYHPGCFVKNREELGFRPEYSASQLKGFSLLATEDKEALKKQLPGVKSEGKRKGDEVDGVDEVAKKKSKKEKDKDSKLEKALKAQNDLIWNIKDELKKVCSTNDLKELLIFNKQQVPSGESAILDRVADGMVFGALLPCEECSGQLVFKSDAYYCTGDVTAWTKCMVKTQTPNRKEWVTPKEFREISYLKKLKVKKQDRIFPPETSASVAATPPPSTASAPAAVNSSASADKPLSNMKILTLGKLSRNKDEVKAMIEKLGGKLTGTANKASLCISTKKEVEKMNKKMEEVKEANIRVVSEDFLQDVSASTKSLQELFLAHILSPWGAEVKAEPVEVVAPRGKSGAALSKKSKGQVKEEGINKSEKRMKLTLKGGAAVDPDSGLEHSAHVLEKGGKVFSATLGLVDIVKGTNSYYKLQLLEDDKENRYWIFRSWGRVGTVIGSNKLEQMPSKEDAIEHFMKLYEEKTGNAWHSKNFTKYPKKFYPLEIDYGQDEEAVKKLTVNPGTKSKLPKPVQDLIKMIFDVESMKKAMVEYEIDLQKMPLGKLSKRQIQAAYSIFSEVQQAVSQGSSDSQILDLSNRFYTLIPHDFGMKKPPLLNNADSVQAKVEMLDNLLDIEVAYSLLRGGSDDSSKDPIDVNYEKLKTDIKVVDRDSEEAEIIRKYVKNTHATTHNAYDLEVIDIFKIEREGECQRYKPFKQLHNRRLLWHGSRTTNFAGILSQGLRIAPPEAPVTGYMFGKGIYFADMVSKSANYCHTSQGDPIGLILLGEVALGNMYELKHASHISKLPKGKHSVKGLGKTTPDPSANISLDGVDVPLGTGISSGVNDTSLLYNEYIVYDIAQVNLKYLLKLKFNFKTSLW
Regarding `CC#CC(=O)N1CC[C@@H](n2c(=O)n(-c3ccc(Oc4ccccc4)cc3)c3c(N)ncnc32)C1` [ONO-4059 (GS-4059) hydrochloride], the “PARP1 L713F-nLuc/akaLuc ratio” value is 1.06 (inactive). As for `N#Cc1cc(F)cc(Oc2ccc3c(c2C(F)F)[C@@H](O)C(F)(F)S3(=O)=O)c1`, the figure is 1.92 (inactive). For `O=C(NCc1ccncc1)C12CC3CC(C1)CC(c1ccc(Cl)cc1)(C3)C2`, the “PARP1 L713F-nLuc/akaLuc ratio” value was 0.757 (inactive). Then `COc1ccc2c(c1O)OC(C)(C)c1c-2ccc2c1C(=O)N(c1ccc(C(=O)c3ccccc3)cc1)C2=O` [Ampkinone], with 1.18 (inactive). As for `Cc1cn(CCN2CCN(c3ccccc3-c3cc(C#N)cc(C(=O)NCCCN4CCCC4)c3)CC2)c2ccccc12`, the figure is 0.612 (inactive). As for `O=C(Nc1ccc(Cl)cc1)c1cc2ccccc2cc1O` [Naphthol AS-E], the figure is 1.09 (inactive); as for `CS(=O)(=O)c1ccc(-c2cnc(NCc3ccco3)n3cnnc23)cc1`, 0.722 (inactive).

As to `Nc1ncc(-c2cccc(N3CCNCC3)c2)cc1C(=O)Nc1ccncc1` [PKC-iota inhibitor 1], the “PARP1 L713F-nLuc/akaLuc ratio” value is 1.02 (inactive). As for `CN1CCN(CCOc2cc(OC3CCOCC3)c3c(Nc4c(Cl)ccc5c4OCO5)ncnc3c2)CC1` [Saracatinib (AZD0530)], the figure is 0.92 (inactive); as for `CC1(C)NC(=O)N(c2ccc([N+](=O)[O-])c(C(F)(F)F)c2)C1=O` [Nilutamide], 0.772 (inactive); as for `Cc1c(C(=O)Nc2ccc(N3C[C@@H](C)O[C@@H](C)C3)nc2)cccc1-c1ccc(OC(F)(F)F)cc1` [Sonidegib (Erismodegib, NVP-LDE225)], 0.652 (inactive). Then `CN1CCc2c(c3ccccc3n2Cc2ccc(C(=O)NO)cc2)C1` [Tubastatin A], with 1.26 (inactive); and `N#Cc1ccc(C(=O)N(Cc2cccs2)C2CC2)cc1`, with 1.18 (inactive); and `CC[C@@H]1CN(C(=O)NCC(F)(F)F)C[C@@H]1c1cnc2cnc3[nH]ccc3n12` [Upadacitinib], with 1.32 (inactive). Then `COc1cccc2c1c(O)c(C(=O)N(C)c1ccc(C(F)(F)F)cc1)c(=O)n2C` [Tasquinimod], with 1.12 (inactive). Regarding `Cc1c(CN2CCC(Nc3ncnc4sc(CC(F)(F)F)cc34)CC2)ccc2c1cc(C#N)n2Cc1cn[nH]c1`, the “PARP1 L713F-nLuc/akaLuc ratio” value was 0.806 (inactive). As for `CNC(=O)c1ccc(N2C(=S)N(c3ccc(C#N)c(C(F)(F)F)c3)C(=O)C2(C)C)cc1F` [Enzalutamide (MDV3100)], the figure is 0.993 (inactive); as for `O=C(O)c1ccc(-c2c[nH]c3ncc(-c4ccccc4)cc23)cc1C1CCCC1`, 0.793 (inactive).

As to `Cc1cc(C)nc(SCC(=O)Nc2ncc(Cc3cccc4ccccc34)s2)n1`, the “PARP1 L713F-nLuc/akaLuc ratio” value is 0.926 (inactive).

Consider `N#Cc1ccc(-c2csc(NN=C3CCCC3)n2)cc1` [Remodelin (hydrobromide)], for which the “PARP1 L713F-nLuc/akaLuc ratio” value was 0.897 (inactive).

On to `O=C(NNS(=O)(=O)c1ccccc1)c1cc(-c2ccnnc2)ccc1F`, for which the “PARP1 L713F-nLuc/akaLuc ratio” value is 1.16 (inactive). Then `NC(=O)c1nc(-c2c(F)cccc2Cl)oc1Nc1ccc(C(=O)N2CCOCC2)cc1`, with 0.914 (inactive); and `CC1=C2C(=O)O[C@@H](c3ccoc3)[C@]2(C)CCC1` [Fraxinellone], with 0.831 (inactive); and `Cn1cncc1[C@@](N)(c1ccc(Cl)cc1)c1ccc2c(c1)c(-c1cccc(Cl)c1)cc(=O)n2C` [Tipifarnib], with 0.456 (inactive). With `COC(=O)c1ccc2c(c1)nc(NC(=O)c1ccccc1)n2CCCc1ccccc1`, the “PARP1 L713F-nLuc/akaLuc ratio” value was 0.949 (inactive). On to `COc1cccc(-n2c(=O)[nH]c3cc(Cl)n(-c4ccc(-c5cccc(OC)c5O)cc4)c3c2=O)c1`, for which the “PARP1 L713F-nLuc/akaLuc ratio” value is 0.814 (inactive). Then `Cc1c(-c2cnccn2)ssc1=S` [Oltipraz], with 0.846 (inactive).

As for `C[C@]12CC[C@@H]3c4ccc(O)cc4C[C@@H](CCCCCCCCC[S+]([O-])CCCC(F)(F)C(F)(F)F)[C@H]3[C@@H]1CC[C@@H]2O` (stereo partly drawn) [Fulvestrant], the “PARP1 L713F-nLuc/akaLuc ratio” value is 0.949 (inactive). As for `COc1cc2ncnc(Nc3ccc(O)cc3)c2cc1OC`, the figure is 0.842 (inactive); as for `N=C(N)c1ccc(-c2ccc(-c3ccc(C(=N)N)cc3)o2)cc1` [Furamidine (dihydrochloride)], 0.717 (inactive); as for `COC(=O)c1ccc2c(c1)NC(=O)/C2=C(\Nc1ccc(N(C)C(=O)CN2CCN(C)CC2)cc1)c1ccccc1` [Nintedanib (BIBF 1120)], 0.6 (inactive). As for `CC1=C(C)C(=O)C(C(C)(C)CC(=O)N(CCCCSC[C@H]2O[C@@H](n3cnc4c(N)ncnc43)[C@H](O)[C@@H]2O)Cc2cccc(-c3ccc(Cl)cc3)c2)=C(C)C1=O`, the figure is 0.784 (inactive).

For the compound `O=C(/C=C/N1C[C@H]2C[C@@H]1CN2c1ccccn1)c1ccccc1O`, the “PARP1 L713F-nLuc/akaLuc ratio” value was 1.3 (inactive). Then `O=C(NOCCO)c1ccc2cncn2c1Nc1ccc(I)cc1F`, with 0.421 (inactive).

Turning to `C[C@]1(O)C[C@@H](c2nc(-c3ccc4ccc(-c5ccccc5)nc4c3)c3c(N)nccn32)C1` [Linsitinib (OSI-906)], the “PARP1 L713F-nLuc/akaLuc ratio” value was 0.715 (inactive). As for `C=C(c1ccc(C(=O)O)cc1)c1cc2c(cc1C)C(C)(C)CCC2(C)C` [Bexarotene], the figure is 0.719 (inactive). As for `O=C(c1ccc(Cl)cc1Cl)n1nnc2ccccc21`, the “PARP1 L713F-nLuc/akaLuc ratio” value is 0.91 (inactive).

On to `CNc1cc(Nc2cccn(-c3ccccn3)c2=O)nn2c(C(=O)N[C@@H]3C[C@@H]3F)cnc12`, for which the “PARP1 L713F-nLuc/akaLuc ratio” value is 0.72 (inactive).
